Assay results as given in PubChem BioAssay (NCI).
The panel holds about 83,000 compounds, 20% with a hit somewhere; the sample as a whole holds those more often.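 Note: values are percent growth. 100 is the growth of untreated cells, values between 100 and 0 indicate rising inhibition; between -100 and 0 indicates cell death.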 Calls of active or inactive are those of the source. The calls were made as follows: active = growth percent below 10; inactive = the rest.

Experiments:
Assay in all cases: NCI-60 one-dose screen, 48 h (100 = growth as untreated, 0 = no growth, -100 = all killed)
Details in all cases: 10 µM unless noted
[1] = test system: T-47D breast
[2] = test system: BT-549 breast
[3] = test system: MDA-MB-435 melanoma
[4] = test system: SW-620 colon
[5] = test system: MCF7 breast
[6] = test system: HCT-116 colon
[7] = test system: HCC-2998 colon
[8] = test system: KM12 colon

Measured: growth

CCNC(=O)Oc1ccc(/C(=C(\C)c2ccccc2)c2ccc(OCCCN(C)C)cc2)cc1
inactive: [1] 45.6% | [2] 70.7% | [3] 69.6% | [4] 94.5% | [5] 27% | [6] 48.8% | [7] 67.9% | [8] 65.8%

C=C1C(=O)O[C@H]2[C@H]1CC/C(CNC(=O)c1cccc3ccccc13)=C\CC[C@@]1(C)O[C@@H]21
inactive: [1] 46% | [2] 46.9% | [3] 40.2% | [4] 16.5% | [5] 24.4% | [7] 88% | [8] 83.2%
active: [6] -21.6%

CC(=O)c1ccc(NS(=O)(=O)c2cccc(C(=O)Nc3ccc(Br)cc3)c2)cc1
inactive: [1] 30.6% [25 µM] | [2] 48.3% [25 µM] | [3] 53.4% [25 µM] | [4] 75.6% [25 µM] | [5] 60.8% [25 µM] | [6] 48.4% [25 µM] | [7] 79.8% [25 µM] | [8] 58.2% [25 µM]
